A selection: hits, their analogues and other compounds. The true share with any hit is near 11%.
NPR1 antag: human Npr1 receptor antagonism; P16066; HEK293 hNpr1 GloSensor cGMP, ANP-stimulated luminescence; Potency, µM (top dose mostly 46.3 µM), without a hit: at the highest dose activity change, negative = inhibition, most hits filed as inhibitors; hit rate 1.6% among 76,000; AID 1347048; calls by dose curve; note: nearly all actives have a fitted effect of over 60% in size
Target sequence (P16066 whole entry, looked up): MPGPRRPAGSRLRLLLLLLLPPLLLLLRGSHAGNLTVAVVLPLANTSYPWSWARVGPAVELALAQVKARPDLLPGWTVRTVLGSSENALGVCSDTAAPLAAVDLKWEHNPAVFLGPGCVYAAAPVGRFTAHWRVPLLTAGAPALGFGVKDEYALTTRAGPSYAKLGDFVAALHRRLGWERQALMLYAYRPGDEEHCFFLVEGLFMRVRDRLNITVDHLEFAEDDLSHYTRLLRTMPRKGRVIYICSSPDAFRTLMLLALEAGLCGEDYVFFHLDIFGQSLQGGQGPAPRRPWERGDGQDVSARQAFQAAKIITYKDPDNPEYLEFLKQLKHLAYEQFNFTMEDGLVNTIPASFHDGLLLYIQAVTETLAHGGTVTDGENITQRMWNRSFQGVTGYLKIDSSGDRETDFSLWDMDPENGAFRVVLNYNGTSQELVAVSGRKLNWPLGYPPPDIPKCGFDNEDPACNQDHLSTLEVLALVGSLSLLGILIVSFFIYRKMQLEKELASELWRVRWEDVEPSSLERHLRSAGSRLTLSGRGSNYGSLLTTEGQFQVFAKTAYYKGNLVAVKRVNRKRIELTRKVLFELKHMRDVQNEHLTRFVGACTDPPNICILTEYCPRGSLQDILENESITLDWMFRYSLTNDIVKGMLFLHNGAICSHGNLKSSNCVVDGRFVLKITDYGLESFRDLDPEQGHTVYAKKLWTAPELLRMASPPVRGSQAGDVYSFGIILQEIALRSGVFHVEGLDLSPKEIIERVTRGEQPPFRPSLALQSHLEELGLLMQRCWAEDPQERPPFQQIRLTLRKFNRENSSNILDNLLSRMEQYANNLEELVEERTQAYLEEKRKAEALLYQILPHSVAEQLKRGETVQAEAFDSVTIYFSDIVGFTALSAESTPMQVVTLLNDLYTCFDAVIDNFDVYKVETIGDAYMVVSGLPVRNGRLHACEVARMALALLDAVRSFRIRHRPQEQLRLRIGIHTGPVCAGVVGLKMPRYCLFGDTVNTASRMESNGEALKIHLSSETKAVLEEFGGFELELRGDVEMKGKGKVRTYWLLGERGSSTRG
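Compound pre-incubated 30 min at room temperature on GloSensor-loaded HEK293 cells stably carrying hNpr1 and the pGS-40F cGMP biosensor. Stimulation uses hNppA at 0.1 nM final; luminescence is taken at baseline and 20 min post-agonist.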
HEK293 tox: kills HEK 293 cells; HEK 293 viability, ATP luminescence (CellTiter-Glo), 48-72 h; Potency, µM (titrated, usually from 115 µM), for the others: at the top dose activity change, negative = cytotoxicity, most hits filed as inhibitors; hit rate 6.6% among 94,000; AID 1345083; note: nearly all actives have a fitted effect of over 60% in size
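250 HEK 293 cells/well; compound by pintool; incubated 48 or 72 hr at 37 degree Celsius; CellTiter-Glo added, 10 min RT, luminescence imaged.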
3T3 cytotox: NIH 3T3 cell cytotoxicity | NIH 3T3 viability, CellTiter-Glo ATP luminescence, 48-72 h | Potency, µM (doses to about 96.7 µM), without a hit: top-dose activity change, negative = cytotoxicity, most hits filed as inhibitors | hit rate 4.3% among 94,000; note: nearly all actives have a fitted effect of over 55% in size
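Luminescent ATP readout (CellTiter-Glo, 10 min RT) after 48 or 72 hr compound exposure of NIH 3T3 cells seeded at 400 cells/well in 1536-well format; quantitative HTS.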
Luciferase inh: blocks purified firefly luciferase enzyme activity | P08659 | purified P. pyralis luciferase, luminescence, biochemical | Potency, µM (titrated, usually from 115 µM), actives largely listed as inhibitors | hit rate 2.5% among 76,000 | AID 1347043; note: nearly all actives have a fitted effect of over 65% in size
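Purified P. pyralis luciferase (10nM final) in 50mM Tris acetate pH 7.5, 10mM Mg acetate, 0.01% Tween-20, 0.05% BSA with 10uM D-luciferin and 10uM ATP. Compounds titrated qHTS. Luminescence imaged on CCD.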
Starred values were filed as active, the others as inactive; i = inactive; ? = inconclusive; · = no result given; ! = repeats disagree; [ ] = dose if it differs, or a comment. Unless noted, calls come from the whole dose curve; as a rule, active = well fitted curve in the direction sought with a large enough effect; inconclusive = small, poorly fitted or top-dose-only effect, or another doubt; inactive = no such curve, though single readings can be large; an effect the other way counts as inactive or inconclusive. % is set by controls: 0 for no effect and ±100 for the full control effect; potency is the fitted concentration of half-maximal effect.

SMILES	NPR1 antag	HEK293 tox	3T3 cytotox	Luciferase inh
CC(=O)N(C1CC1)C1CCOC2(CCN(C(=O)CCCc3ccccc3)CC2)C1 (stereo not given)	2%	?	-21%	28µM*
Cc1cc2c(c(=O)n(-c3ccc(F)cc3)c(=O)n2CC(=O)Nc2ccc(F)cc2)n1C	-1%	?	-19%	i
COc1ccccc1-n1c(=O)c(C(=O)N2CCN(C(=O)c3ccc(F)cc3)CC2)nc2cccnc21	·	-9%	-15%	·
O=C(NCC1CC1)c1csc(N2CCN(c3ccccc3F)CC2)n1	-24%	35µM*	13µM*	i
CCOc1ccc2c(n1)CCN(C(=O)CCC1CCCC1)C2	-5%	?	-28%	?
CC(=O)c1ccc(NC(=O)N[C@@H]2C=C(C(=O)NCCC(N)=O)C[C@@H](O)[C@@H]2O)cc1	1%[70.6 µM]	-1%[172 µM]	i	i
O=C(Nc1ccc(Oc2cccnc2)cc1)C1CCN(CCCc2ccccc2)CC1	-12%	25µM*	?	i
O=C(c1cnccn1)N1CCCC1c1noc(CO)n1 (stereo not given)	·	0%	-9%	·
COc1ccc(Cn2c3c(c(=O)n2Cc2ccccc2)CCN(C(=O)c2cocn2)C3)cc1	8%	i	25µM*	i
COc1ccc(CNC(=O)c2cccc3c2CCN3C(=O)c2ccc(F)cc2)cc1	-1%	0%	-3%	i
CN1CCN(C(=O)c2cn3cc(-c4ccc(F)cc4)sc3n2)CC1	·	?	79µM*	·
CCS(=O)(=O)Nc1ccc(-c2nc(C3CCOC3)no2)cc1 (stereo not given)	2%	-13%	-17%	i
O=C(NC1CCCN(c2ccnc3ccnn23)C1)c1cccc(Br)c1 (stereo not given)	·	79µM*	?	·
CCOC(=O)N1CCC(c2noc3nc(C)cc(C(=O)NC)c23)C1 (stereo not given)	·	2%	-23%	·
CCc1[nH]c2ccc(CNC(=O)c3coc(CN4CCOCC4)c3)cc2c1C	2%	-26%	-13%	32µM*
COc1ccc(-c2noc(CCCC(=O)N3CCC(c4nc(C5CCOCC5)no4)C3)n2)cc1OC (stereo not given)	-27%	?	?	i
CNC(=O)C1CCCN1C(=O)c1cccc(-c2ccccn2)c1 (stereo not given)	·	-20%[172 µM]	-15%[138 µM]	·
COC(=O)c1ccc2nc(C[C@@H]3C[C@@H](C(C)C)[C@H](CNC(=O)C(C)C)C=C3C)[nH]c2c1	0%[70.6 µM]	?	?	i
COc1ccccc1CC(=O)N1CCC2(CC1)N=C(c1ccc(Cl)cc1)NO2	?	45µM*	?	i
O=[S+]1([O-])NCC2(CCN(Cc3c(F)cccc3F)C2)Oc2ccncc21 (stereo not given)	·	i	-1%	·
COc1ccc(C(=O)NC[C@@H]2C=C(C)[C@H](CC(=O)O)C[C@H]2C(C)C)cc1	2%[70.6 µM]	-7%[172 µM]	35µM*	i
C=CCNC(=O)[C@@H]1Cc2cn(Cc3c(C)noc3C)c3cccc(c23)[C@H](CC(C)C)N1	0%[70.6 µM]	100µM*	112µM*	i
Cc1ccc(-c2cc(-c3ccncc3)c3cncn3c2)cn1	0%[70.6 µM]	?	?	i
OCc1ccc(CN2C[C@H](O)C[C@H]2c2nc(-c3ccccc3)no2)o1	4%[70.6 µM]	-8%[172 µM]	-14%[174 µM]	45µM*
COc1ccc2nc3n(c2c1)[C@@H](CNC(C)C)COC3	1%[70.6 µM]	-14%[230 µM]	100µM*	i
SMILES	NPR1 antag	HEK293 tox	3T3 cytotox	Luciferase inh
O=C(N[C@@H]1CN(C(=O)Nc2ccc(OC(F)(F)F)cc2)CCC[C@H]1O)c1ccc(OCCN2CCOCC2)cc1	-2%	?	?	?
COc1ccc(-c2nc(C(C)C)nc3c2CCN(C(=O)c2ccc(C(F)(F)F)cc2)CC3)cc1	-15%	32µM*	28µM*	i
O=C(NCCOc1ccccc1)c1nc2c(o1)CCN(Cc1c(F)cccc1F)CC2	-1%[70.6 µM]	?	?	i
COc1ccc(CN2CCN(c3ncnc4c3CCC4)CC2CCO)c(C)c1C (stereo not given)	-25%	10µM*	?	i
COc1ccc(C(=O)N2CCN(C(=O)c3nnn4c3COC(c3ccccc3)C4)CC2)c(C)c1 (stereo not given)	-22%	?	-30%	i
CCN1c2cc(C(=O)Nc3cc(OC)cc(OC)c3)ccc2C(=O)N2CCCCC21 (stereo not given)	-7%	?	-22%	i
CC1(COc2ccccc2)COc2ccc(C(=O)NCc3ccccc3)cc2N1 (stereo not given)	-22%[70.6 µM]	63µM*	50µM*	i
Cc1cccc(-c2nc3ccc(C(=O)NCc4ccc(Cl)cc4)cc3o2)n1	·	-5%[172 µM]	-17%[138 µM]	·
O=C(N[C@H]1CO[C@H]2[C@@H]1OC[C@@H]2n1nnnc1-c1ccc2c(c1)OCO2)c1ccccc1	?	79µM*	?	i
O=C(NCCNC(=O)C1CCCC1)c1cccc(-c2ccsc2)c1	·	79µM*	?	·
O=C(NC[C@H]1COCc2nc3cc(F)ccc3n21)c1ccc2c(c1)OCO2	-2%[70.6 µM]	-30%[172 µM]	?	?
COc1ccc(F)cc1-c1ccc(CN2CCCCC2C(=O)NCc2ccccc2)cc1 (stereo not given)	·	32µM*	?	·
COc1ccc(N2CCN(c3nc(C(=O)N4CCC(C)CC4)cs3)CC2)cc1	?	40µM*	40µM*	?
COc1ccc(-c2cc(N3CCCN(C(=O)c4ccc(Br)cc4)CC3)n[nH]2)cc1	-6%	?	?	i
O=C(Nc1cccc(C(F)(F)F)c1)N[C@H]1CO[C@H]2[C@@H]1OC[C@@H]2Nc1nccc(-c2ccc(-c3ccccc3)cc2)n1	1%	35µM*	32µM*	i
O=C(NC1CC1)C1CCCN1C(=O)c1cccc(-c2ccccn2)c1 (stereo not given)	·	-13%[172 µM]	-17%[138 µM]	·
COc1ccc([C@H]2C[C@@H](O)[C@@H](O)[C@@H]2NS(=O)(=O)c2ccccc2)cc1	0%[70.6 µM]	2%[172 µM]	-5%[174 µM]	i
N#Cc1ccc(C(=O)NC2CCN(c3cc(-c4ccc(Cl)cc4)[nH]n3)C2)cc1 (stereo not given)	?	45µM*	?	i
Cc1ccccc1Cn1cc(-c2ccncc2)cc1C(=O)Nc1ccc2c(c1)OCO2	-16%	35µM*	?	?
Cc1noc(C)c1-c1cc2c(cc(C)n2C)c(NC2CCN(C)CC2)n1	-2%[70.6 µM]	?	?	i
O=C(NC1CCN(CCn2nc3n(c2=O)CCCC3)C1)c1ccccc1Cl (stereo not given)	·	0%	-7%	·
O=C(CN1C(=O)NC(c2ccc(Cl)cc2)C2=C1COC2=O)Nc1cc(F)cc(F)c1 (stereo not given)	-29%	25µM*	25µM*	i
CCN1c2cc(C(=O)Nc3cccc(Cl)c3)ccc2C(=O)N2CCCCC21 (stereo not given)	3%	32µM*	?	i
O=C(NCCc1ccc(Cl)cc1)c1ccc2oc(-c3ccncc3)nc2c1	·	-10%	-3%	·
OCC1(Cc2ccc(F)cc2F)CCCN(c2cnc3ccccc3n2)C1 (stereo not given)	?	40µM*	?	i
CN(C)C[C@@H]1CN(Cc2ccncc2)C[C@H]1NC(=O)c1cccc(C#N)c1	9%	5%	-2%	i
